# Several values for one entry are separate records, joined by “and”; a condition that tells them apart may be missing. Equal values may be shown once. Records with an inconclusive call do not appear. Activity calls are given as the source filed them. Unless noted, calls follow the shape of the dose curve; as a rule, active = well fitted curve in the direction sought with a large enough effect; inconclusive = small, poorly fitted or top-dose-only effect, or another doubt; inactive = no such curve, though single readings can be large; an effect the other way counts as inactive or inconclusive.
# Key:
# [1] = qHTS Assay for Lipid Storage Modulators (AID 1519; calls by dose curve; as to activity change, negative = inhibition: % is scaled to controls: 0 for no effect and ±100 for the full control effect); conditions: Drosophila S3 cells, BODIPY lipid droplet/cell ratio, laser cytometry, cells loaded with oleic acid
# Method in brief: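 Cells seeded at 5,000 per well were treated with compounds over a concentration series and loaded with oleic acid (400 uM, as added). Lipid droplet fluorescence (488 nm excitation, 500-530 nm channel) was read by laser-scanning cytometry and normalized to 20 uM Triacsin C.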
# [2] = Cell Viability - LYMP2-024 (AID 988); conditions: LYMP2-024 lymphoblastoid cell viability; series mostly up to 92.2 µM;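 also: plate controls were DMSO only for no effect and 92 µM tetraoctylammonium bromide for full effect; nearly all actives have a fitted effect of over 60% in size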
# Method in brief: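 Cytotoxicity was taken as a decrease in ATP (CellTiter-Glo luminescence) after 24 hr compound exposure at 37 C of LYMP2-024 lymphoblastoid cells, 2500 cells/well. Concentration-response data were fitted to the Hill equation to give AC50.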
# [3] = Cell Viability - LYMP2-026 (AID 989); conditions: LYMP2-026 lymphoblastoid cell viability, qHTS; series mostly up to 92.2 µM; also: % is scaled to controls: 0 for no effect and ±100 for the full control effect; nearly all actives have a fitted effect of over 50% in size
# Method in brief: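 Cytotoxicity read as ATP-dependent luminescence (CellTiter-Glo, 30 min room temperature) after 24 h compound treatment at 37 C. LYMP2-026 lymphoblastoid line seeded at 2500 cells/well; AC50 derived by standard Hill equation.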
# [4] = Cell Viability - LYMP1-002 - Assay at 40 hr (AID 994); conditions: LYMP1-002 lymphoblastoid cell viability; series mostly up to 92.2 µM;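 also: 0% = DMSO only and full inhibition = 92 µM tetraoctylammonium bromide; nearly all actives have a fitted effect of over 60% in size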
# Method in brief: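 Cytotoxicity was read as loss of cellular ATP (CellTiter-Glo luminescence) after 40 hr compound exposure at 37 C of 2500 LYMP1-002 lymphoblastoid cells per well. Concentration-response data were fitted with the standard Hill equation to give AC50.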
# [5] = target: Alpha-galactosidase A (Homo sapiens) (UniProt P06280); assay: Counterscreen for Glucocerebrosidase Inhibitors: qHTS Assay for Human alpha-Galactosidase at pH 4.5 (AID 992); conditions: purified enzyme, fluorogenic substrate; series mostly up to 76.9 µM; also: 0% is about no effect
# Method in brief: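 Each compound is preincubated briefly with 2 nM enzyme before substrate addition (80 uM); plates then sit 20 min at ambient temperature, are quenched with 1M NaOH/1M glycine, and read fluorometrically.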
# [6] = target: alpha-glucosidase (Oryza sativa, rice) (UniProt Q653V4); assay: Counterscreen for Glucocerebrosidase Inhibitors: qHTS Assay for Rice alpha-Glucosidase at pH 5.0 (AID 997); conditions: rice alpha-glucosidase enzyme activity; series mostly up to 76.9 µM;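 also: 0% = full activity with enzyme and -100% = basal without enzyme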
# Method in brief: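 Endpoint fluorogenic assay at pH 5.0: compounds (0.7 nM to 77 uM) titrated against 4 nM rice enzyme and 400 uM 4-MU-alpha-glucoside for 20 min at room temperature; NaOH/glycine stop, read ex 365/em 440 nm, Hill-fitted AC50.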
# [7] = target: DNA repair nuclease/redox regulator APEX1 (Homo sapiens) (UniProt P27695); assay: qHTS Validation Assay for Inhibitors of the Human Apurinic/apyrimidinic Endonuclease 1 (APE1) (AID 1705;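 also: TAMRA fluorescence gain over two minutes as APE1 cuts a quenched THF abasic duplex; % is scaled to controls: 0 for no effect and ±100 for the full control effect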); conditions: purified APE1 endonuclease activity, fluorescence, titration; series mostly up to 57.1 µM
# Source text: Assay Provider: David M. Wilson, III, National Institute on Aging, NIH
# Screening Center PI: Austin, C.P.
# Screening Center: NIH Chemical Genomics Center [NCGC]
# The apurinic/apyrimidinic endonuclease APE1 is the primary mammalian enzyme responsible for the removal of abasic (or AP) sites in DNA and functions centrally in the base excision DNA repair (BER) pathway. […] Thus, targeting APE1 could improve the efficacy of current treatment paradigms by promoting selective sensitization or protection of diseased and normal cells, respectively.
# Inhibition of APE1 activity was screened by utilizing double-stranded short substrate containing tetrahydrofuran (THF) abasic site labeled with rhodamine-type fluorophore (TAMRA) at the 5'-end and with non-fluorescent Black Hole Quencher-2 (BHQ-2) at the opposing 3'-end. An increase in the fluorescence intensity due to incision of the abasic site by APE1 was used to measure the enzyme activity.
# 1. […]
# Three uL of enzyme were dispensed to 1536-well Greiner black solid bottom plates. […] The plates were immediately transferred into ViewLux High-throughput CCD imager (Perkin-Elmer) in order to measure the reaction progress in kinetic mode (three reads every 60 seconds) using 525 nm excitation and 598 nm emission fluorescence protocol. The fluorescence intensity difference between the third and the first time points was used to compute reaction progress.
# [8] = Counterscreen for APE1 Inhibitors: Fluorescent Dye Displacement Validation Assay (AID 1707); conditions: fluorescent dye displacement from DNA; series mostly up to 57.1 µM;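 also: plate controls were ThO with dsDNA and no compound for no effect and ThO without dsDNA for full effect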
# Method in brief: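 Loss of Thiazole Orange fluorescence marks promiscuous DNA binders. The dye (250 nM) is mixed with 50 nM abasic-site dsDNA in pH7.5 Tris buffer containing MgCl2, then compounds are added and emission is read once.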
# [9] = target: Endonuclease 4 (Escherichia coli (strain K12)) (UniProt P0A6C1); assay: Counterscreen for APE1 Inhibitors: qHTS Validation Assay for Inhibitors of Endonuclease IV (AID 1708); also: % is scaled to controls: 0 for no effect and ±100 for the full control effect; conditions: E. coli endonuclease IV, DNA cleavage fluorescence; series mostly up to 57.1 µM
# Method in brief: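 Enzyme (2 nM) + compound, 15 min RT; add 50 nM TAMRA/BHQ-2 THF-site dsDNA; kinetic read ex525/em598, 3 reads/60 s; activity = read 3 − read 1. Buffer Tris pH 7.5, 50 mM NaCl, 2 mM MgCl2, DTT, Tween-20.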
# [10] = qHTS for differential inhibitors of proliferation of Plasmodium falciparum line 7G8 (AID 1815); conditions: Plasmodium falciparum 7G8 proliferation inhibition; series mostly up to 28.7 µM;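 also: parasite growth measured after three days of incubation; plate controls were vehicle wells for no effect and reference inhibitor wells for full effect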
# [11] = measured here: cell count channel max response
# [12] = measured here: lipid channel max response
# Sequence of Alpha-galactosidase A (Homo sapiens) (P06280 whole entry, looked up): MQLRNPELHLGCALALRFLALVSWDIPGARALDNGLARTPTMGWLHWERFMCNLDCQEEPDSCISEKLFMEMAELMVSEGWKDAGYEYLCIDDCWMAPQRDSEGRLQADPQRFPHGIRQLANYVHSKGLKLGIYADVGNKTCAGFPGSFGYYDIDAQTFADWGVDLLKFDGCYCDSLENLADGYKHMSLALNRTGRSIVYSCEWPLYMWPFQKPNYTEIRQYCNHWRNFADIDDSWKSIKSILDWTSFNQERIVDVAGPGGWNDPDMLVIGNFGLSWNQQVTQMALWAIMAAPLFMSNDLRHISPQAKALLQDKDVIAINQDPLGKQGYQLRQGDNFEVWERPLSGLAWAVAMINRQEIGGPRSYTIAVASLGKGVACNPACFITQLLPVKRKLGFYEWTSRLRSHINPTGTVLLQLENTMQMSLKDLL
# Sequence of DNA repair nuclease/redox regulator APEX1 (Homo sapiens) (P27695 whole entry, looked up): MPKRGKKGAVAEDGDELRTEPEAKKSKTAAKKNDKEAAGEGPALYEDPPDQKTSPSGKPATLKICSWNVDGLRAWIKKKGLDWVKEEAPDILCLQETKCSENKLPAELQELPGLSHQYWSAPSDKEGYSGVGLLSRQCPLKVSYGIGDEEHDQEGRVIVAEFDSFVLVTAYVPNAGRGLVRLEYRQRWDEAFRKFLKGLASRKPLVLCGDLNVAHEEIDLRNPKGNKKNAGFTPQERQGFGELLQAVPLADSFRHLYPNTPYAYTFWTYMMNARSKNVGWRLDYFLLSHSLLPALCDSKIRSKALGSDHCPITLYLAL
compound,measurement,setting,value
CCCCC1(COC(=O)CCC(=O)O)C(=O)N(c2ccccc2)N(c2ccccc2)C1=O,"activity change, negative = inhibition",[1]; at 25.7 µM (top of the series),-3.4% (inactive)
same,"activity change, negative = inhibition",[1]; at 57.5 µM (top of the series),5.77% (inactive)
same,max response,[1]; [11],-9.42% and 23.5%
same,max response,[1]; [12],-12.6% and 36.6%
Cc1ccsc1/C=C/C1=NCCCN1C,"activity change, negative = inhibition",[1]; at 57.5 µM (top of the series),7.06% (inactive)
same,max response,[1]; [11],12.1%
same,max response,[1]; [12],23.6%
C1CCN2C[C@@H]3C[C@@H](CN4CCCC[C@@H]34)[C@H]2C1,"activity change, negative = inhibition",[1]; at 57.5 µM (top of the series),2.67% (inactive)
same,max response,[1]; [11],14.6%
same,max response,[1]; [12],18.3%
C[C@@H]1CCC[C@H](C)N1,"activity change, negative = inhibition",[1]; at 25.7 µM (top of the series),-3.01% (inactive)
same,max response,[1]; [11],-4.31%
same,max response,[1]; [12],-8.89%
Cc1c(NC(=O)c2cccnc2)c(=O)n(-c2ccccc2)n1C,"activity change, negative = inhibition",[1]; at 25.7 µM (top of the series),-1.84% (inactive)
same,"activity change, negative = inhibition",[1]; at 57.5 µM (top of the series),5.04% (inactive)
same,max response,[1]; [11],3.68% and 18.2%
same,max response,[1]; [12],4.21% and 26.8%
CCN(CC)CCOC(=O)C(c1ccccc1)c1ccccc1,"activity change, negative = inhibition",[1]; at 25.7 µM (top of the series),-0.714% (inactive)
same,"activity change, negative = inhibition",[1]; at 57.5 µM (top of the series),-3.74% (inactive)
same,max response,[1]; [11],-10.9% and -9.85%
same,max response,[1]; [12],-13.6% and -9.37%
CCN(CC)C(=O)c1cccc(C)c1,outcome,[2],inactive
same,outcome,[3],inactive
same,outcome,[4],inactive
same,"activity change, negative = inhibition",[1]; at 57.5 µM (top of the series),7.23% (inactive)
same,max response,[1]; [11],15.5%
same,max response,[1]; [12],28.9%
O=C1c2cccc(O)c2C(=O)c2c(O)cccc21,outcome,[2],inactive
same,outcome,[3],inactive
same,outcome,[4],inactive
same,"activity change, negative = inhibition",[1]; at 57.5 µM (top of the series),-5.01% (inactive)
same,max response,[1]; [11],2.23%
same,max response,[1]; [12],-1.3%
NC(=O)CC[C@@H](N)C(=O)O,outcome,[5],inactive
same,outcome,[6],inactive
O=C(O)CCCCC1CCSS1 (centres undefined),outcome,[2],inactive
same,outcome,[3],inactive
same,outcome,[4],inactive
same,"activity change, negative = inhibition",[1]; at 57.5 µM (top of the series),3.99% (inactive)
same,max response,[1]; [11],11.5%
same,max response,[1]; [12],16.4%
CC(=O)NS(=O)(=O)c1ccc(N)cc1,outcome,[2],inactive
same,outcome,[3],inactive
same,outcome,[4],inactive
same,"activity change, negative = inhibition",[1]; at 25.7 µM (top of the series),-1.25% (inactive)
same,"activity change, negative = inhibition",[1]; at 57.5 µM (top of the series),7% (inactive)
same,max response,[1]; [11],0.487% and 9.27%
same,max response,[1]; [12],-1.3% and 19.7%
NC(N)=NS(=O)(=O)c1ccc(N)cc1,"activity change, negative = inhibition",[1]; at 25.7 µM (top of the series),-0.993% (inactive)
same,"activity change, negative = inhibition",[1]; at 57.5 µM (top of the series),6.41% (inactive)
same,max response,[1]; [11],1.84% and 2.06%
same,max response,[1]; [12],-0.509% and 12.7%
CCCCCC(N)=O,outcome,[2],inactive
same,outcome,[3],inactive
same,outcome,[4],inactive
COc1ccc(O)cc1,outcome,[2],inactive
same,outcome,[3],inactive
same,outcome,[4],inactive
O=C1C(c2[nH]c3ccccc3c2O)=Nc2ccccc21,outcome,[2],inactive
same,outcome,[3],inactive
same,outcome,[4],inactive
CN1C(C)(C)CCCC1(C)C,outcome,[5],inactive
same,outcome,[6],inactive
same,"activity change, negative = inhibition",[1]; at 25.7 µM (top of the series),0.627% (inactive)
same,"activity change, negative = inhibition",[1]; at 57.5 µM (top of the series),10.8% (inactive)
same,max response,[1]; [11],4.18% and 13.7%
same,max response,[1]; [12],5.5% and 25.7%
same,outcome,[7],inactive
same,outcome,[8],inactive
same,outcome,[9],inactive
same,outcome,[10],inactive
Cc1cc(=O)[nH]c(=S)[nH]1,outcome,[2],inactive
same,outcome,[3],inactive
same,outcome,[4],inactive
